Source: PubChem BioAssay
Shown are actives, neighbours in structure and some others; about 1.7% of the full set was active somewhere.
CTSL1 counter = blocks F. hepatica cathepsin L1 in PFM18AAP counter-screen; recombinant F. hepatica cathepsin L1, Z-Leu-Arg-MCA fluorescence; inhibition, % at 5.96 µM; actives 0.49% (n = 300,000);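 active means inhibition above the mean of all tested compounds plus 3 SD, set per screening campaign, cut at about 17% in these data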;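 further: 0% = plate median of test compound wells and 100% = 1 µM Z-Phe-Ala-diazomethylketone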
LANA-H2A inh = blocks KSHV LANA binding to histone H2A/H2B. Q9QR71. cell-free LANA-H2A/H2B peptide, fluorescence polarization. inhibition, % (test concentration not listed). actives 0.6% (n = 320,000). AID 2629; in the data active means inhibition mostly above about 10%, no sharp cut-off; inactive means mostly below about 6.7%
HDAC3 inhib = human HDAC3 inhibition | O15379 | actives 0.15% (n = 320,000) | inhibition, % at 8.3 µM | recombinant HDAC3, fluorogenic peptide/trypsin coupled, fluorescence; in the data active means inhibition above about 26%, passing the limit was not always enough
HTR2A ag = activates the mouse 5-HT2A serotonin receptor | CHO-K1 mHTR2A beta-arrestin complementation, luminescence; percent of 30 µM serotonin response | activation, % at 7.6 µM | actives 0.66% (n = 360,000);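 active means activation above a run cutoff, the mean activation of all tested compounds plus 3 SD, cut at about 14% in these data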;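 further: 0% = plate median of compound wells and 100% = 30 µM serotonin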
Target sequence (P35363 whole entry, looked up): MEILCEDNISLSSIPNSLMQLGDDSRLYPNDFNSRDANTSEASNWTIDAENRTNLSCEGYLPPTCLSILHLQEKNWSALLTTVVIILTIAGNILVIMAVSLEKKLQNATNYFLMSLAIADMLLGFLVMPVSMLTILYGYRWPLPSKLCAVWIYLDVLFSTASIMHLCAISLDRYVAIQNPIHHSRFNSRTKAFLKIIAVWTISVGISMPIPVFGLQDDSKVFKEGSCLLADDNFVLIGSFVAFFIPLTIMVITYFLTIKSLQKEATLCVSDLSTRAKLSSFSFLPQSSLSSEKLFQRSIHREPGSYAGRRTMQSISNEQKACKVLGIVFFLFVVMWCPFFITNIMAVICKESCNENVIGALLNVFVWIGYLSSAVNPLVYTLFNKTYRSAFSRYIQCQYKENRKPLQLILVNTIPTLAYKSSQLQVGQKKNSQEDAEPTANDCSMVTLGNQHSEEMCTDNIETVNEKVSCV
* hit, by the source's call; i = inactive; ? = inconclusive; . = no result shown; ! = a repeat was not active.

SMILES	CTSL1 counter	LANA-H2A inh	HDAC3 inhib	HTR2A ag
Brc1ccc(C2=CC(c3cccs3)n3ncnc3N2)cc1 (configuration not stated)	2	59*	-1	-2
COc1ccc(CCNC(=O)Oc2ccccc2)cc1OC	18*	-4	-3	-10
COc1ccc(N(C)C(=O)Nc2ccc3nsnc3c2)cc1	.	.	.	-3
COc1ccc(N(CC(=O)Nc2cc(Cl)ccc2C)S(=O)(=O)c2c(C)noc2C)cc1	4	51*	-12	7
CCN1CCc2c(C#N)c(N3CCOCC3)nc(N3CCOCC3)c2C1	3	-1	-2	4
CSc1nc2ccc(NC(=O)c3ccc(Cl)s3)cc2s1	-5	-1	-7	3
CCS(=O)c1ccccc1C(=O)OCC(=O)Nc1cccc(S(=O)(=O)N2CCCCC2)c1 (configuration not stated)	.	-2	0	10
Cc1ccc(C(=O)NCCCNC(=O)Cc2ccccc2)cn1	3	-9	-6	1
O=C(CN1CCCC1)Nc1ccc(S(=O)(=O)N2CCCCC2)cc1	0	35*	0	-2
O=C(CC(c1ccccc1)c1ccccc1O)NCc1ccccc1 (configuration not stated)	18*	0	-5	-1
CCSC(=O)N1c2ccc(OC)cc2C=CC1C#N (configuration not stated)	.	.	.	-2
CC(=O)[C@@]1(O)CC[C@H]2[C@@H]3C[C@H](C)C4=CC(=O)C=C[C@]4(C)[C@@]3(F)[C@@H](O)C[C@@]21C	1	18*!	-6	6
CC(C)(C)c1ccc(S(=O)(=O)N2CCN(CC(O)CN3CCOCC3)CC2)cc1 (configuration not stated)	.	3	-2	1
CCC(=O)Nc1ccc(C(=O)COC(=O)c2sc(C)nc2C)cc1	.	.	.	2
CCOC(=O)C1C(=O)C=C(C)C(C(=O)OCC)C1c1cccc([N+](=O)[O-])c1 (configuration not stated)	-4	27*	1	4
CCC(=O)Oc1oc(-c2ccccc2)nc1C=Nc1ccccc1OC	25*	1	6	4
Cn1c(=O)c(=O)n(C)c2cc(S(=O)(=O)N3CCC(Cc4ccccc4)CC3)ccc21	-1	13*	-7	-1
C/C(=N\NC(=O)CN1CCN(c2ccc(F)cc2)CC1)c1ccco1	10	2	4	-5
CC(=O)C(C(C)=O)C1(O)C(=O)c2ccccc2C1=O	58*	-4	-7	1
CC(C)c1ccc(CNc2ncccn2)cc1	-8	2	6	-3
CCCCN(C(=O)C(C)Oc1cccc(Cl)c1)c1c(N)n(CCC)c(=O)[nH]c1=O (configuration not stated)	-6	3	6	10
O=C(COC(=O)CNC(=O)C1CCCCC1)Nc1ccc(F)c([N+](=O)[O-])c1	.	-3	1	1
Cc1ccc(NC(=O)C2CCC(CNC(=O)[C@@H]3Cc4ccccc4CN3)CC2)c(C)c1 (some centres not stated)	-1	-4	-1	1
Cc1cccc2cc3c(NC(=O)C(C)(C)C)nn(CC(C)C)c3nc12	0	-2	-9	1
Cc1ccc(C(=O)OCC(=O)Nc2cc(C(C)(C)C)no2)c(C)c1	.	12*	7	10
SMILES	CTSL1 counter	LANA-H2A inh	HDAC3 inhib	HTR2A ag
O=C(CN1CCN(c2ccccn2)CC1)Nc1cccc(S(=O)(=O)N2CCOCC2)c1	-10	26*	-5	3
O=C(C1CCCCC1)N1CCN(S(=O)(=O)c2cccc([N+](=O)[O-])c2)CC1	-2	0	2	0
COc1ccc2c(c1)C(=O)C1NC(=O)NC(=O)C1(Br)N2 (configuration not stated)	.	.	.	2
O=C(NCCCN1CCCC1)c1[nH]c(C(F)(F)F)nc1-c1ccccc1	.	.	.	2
CCC(=O)Nc1ccc(C(=O)COC(=O)Cc2ccsc2)cc1	.	18*	-4	-5
CC(C)(CN1CCc2ccccc2C1)NS(=O)(=O)c1ccc(Cl)cc1	4	25*	-3	-4
O=C(CSc1nccc(=O)[nH]1)N1N=C2/C(=C/c3ccco3)CCCC2C1c1ccco1 (configuration not stated)	17*	7	0	-1
O=C(/C=C/c1ccc2c(c1)S(=O)(=O)N(Cc1ccccc1)[C@H]2CC(=O)N1CCOCC1)N1CCOCC1	.	4	0	9
O=C(CN1CCCCC1)Nc1ccc(S(=O)(=O)N2CCCCCC2)cc1	-2	-4	4	-3
CS(=O)(=O)N1CCCCC1CCN1CCCCC1 (configuration not stated)	.	.	.	1
COc1ccccc1OCc1ccc(C(=O)N2CCN(C(=O)c3ccco3)CC2)cc1	2	3	1	12
O=C(CCS(=O)(=O)c1ccccc1)NCc1ccccc1	31*	37*	2	1
CN1/C(=C\C=C(C#N)C#N)C(C)(C)c2ccccc21	4	45*	-5	4
COc1ccc(NC(=O)Nc2ccc(C(=O)N3CCOCC3)cc2)cc1OC	-3	-6	1	2
O=C(NC1CC1)c1ccc2sc([C@H]3C[C@H](O)[C@@H](CO)O3)nc2c1	.	.	.	8
Cc1nc(Sc2ccccc2)c(C#N)cc1-c1ccccc1	-2	130*	0	0
Cc1nc(C(=O)N2CCc3c([nH]c4ccccc34)C2c2cc(F)ccc2F)cs1 (configuration not stated)	-12	16*	1	-3
COc1cc(/C=C2/CCCC(C(=O)C(F)(F)F)=C2O)ccc1O	-3	1	.	-2
O=C(CNS(=O)(=O)c1ccccc1Br)OCC(=O)N1CCc2ccccc21	-55	0	0	1
O=C(C1CC(=O)N(c2ccc3c(c2)OCCO3)C1)N1CCN(S(=O)(=O)c2ccc(F)cc2)CC1 (configuration not stated)	.	.	.	5
Cc1ccc(N(C(=O)CCl)C(C(=O)NC2CCCCC2)c2cccnc2)cc1C (configuration not stated)	18*	i	-10	.
CCN(CC)S(=O)(=O)c1ccc2[nH]c(=O)c3ccccc3c2c1	.	-3	-1	1
COc1ccccc1N(C)S(=O)(=O)c1ccc(C(=O)Nc2ncc(C)s2)cc1	.	4	-3	-17
CCOc1ccccc1NC(=O)COC(=O)c1ccc2ccccc2n1	.	111*	-1	-1
O=C(N/N=C/c1c[nH]c2ccccc12)c1ccc(Br)cc1	3	-1	11	-3
SMILES	CTSL1 counter	LANA-H2A inh	HDAC3 inhib	HTR2A ag
COC(=O)C(Cc1ccccc1)NC(=O)c1ccc(NS(=O)(=O)c2ccc3[nH]c(=O)[nH]c3c2)cc1 (configuration not stated)	.	29*	7	-3
CC(=O)c1ccc(NC2=C(N3CCOCC3)C(=O)c3ccccc3C2=O)cc1	35*	-6	?	1
Cc1ccc(C(=O)CN2C(=O)NC3(CCCCCC3)C2=O)c(C)c1	-1	-2	5	4
COC(=O)CCC(=O)N1CN2CN(C(=O)CCC(=O)OC)CC([N+](=O)[O-])(C2)C1	18*	0	-1	4
Cc1ccc(S(=O)(=O)N2CCN(C(=O)COC(=O)c3ccccc3Cl)CC2)c(C)c1	.	1	4	17*
CN(C(=O)CCN1C(=O)S/C(=C\c2ccccc2)C1=O)C1CCS(=O)(=O)C1 (configuration not stated)	-4	18*	3	0
Cc1csc(NC(=O)c2ccccc2)n1	2	1	0	2
